Data: the supplement of paper PMC7530171
Structures can show the parent of a compound that is named as a salt. ± gives the standard deviation.

System: THP-1
Experiment: THP-1 cell loss relative to DMSO control; higher = more host cell loss (toxicity); extreme values may be limits of the assay
Details: 10 µM; 4 days; infection: M. tuberculosis H37Rv
Method: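 OICR kinase inhibitor library screened in duplicate at 10 uM against M. tuberculosis-infected THP-1 macrophages, 4 days at 37 C. THP-1 cell loss (cytotoxicity or loss of adherence) was quantified from Hoechst-stained nuclei counts by high-content imaging and normalised to the 1% DMSO control; 100 = complete loss of host cells.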

Structure (SMILES) | THP-1 cell loss [%]
O=C(O)c1ccc(-c2c[nH]c3ncc(-c4ccccc4)cc23)cc1C1CCCC1 | 9.42 ± 6.5
O=C(NCCCNc1nc(Nc2cccc(NC(=O)N3CCCC3)c2)ncc1I)c1cccs1 | 100
Cc1ccc(NC(=O)c2ccc(CN3CCN(C)CC3)cc2)cc1Nc1nccc(-c2cccnc2)n1 [Imatinib (free base)] | 3.31 ± 4.7
O=S(=O)(c1cccc2c(Cl)cccc12)N1CCCNCC1 [ML 9 hydrochloride] | 31.1 ± 21
Cn1c(Nc2ccc(C(F)(F)F)cc2)nc2cc(Oc3ccnc(-c4ncc(C(F)(F)F)[nH]4)c3)ccc21 | 100
Nc1cccc(-c2cc3c(Oc4cccc(O)c4)ncnc3[nH]2)c1 | 25.7 ± 7.3
O=C(NOCC1CC1)c1ccc(F)c(F)c1Nc1ccc(I)cc1Cl | 100
O=c1cc(N2CCOCC2)oc2c(-c3ccccc3)cccc12 | 59.5 ± 13
C[C@@]1(C(=O)Nc2ccc(F)nc2)CCCN1c1nc(Nc2cc(C3CC3)n[nH]2)c2cccn2n1 | 43.7 ± 27
O=[N+]([O-])c1ccc(-c2nc(-c3ccc(F)cc3)c(-c3ccncc3)[nH]2)cc1 | 17 ± 3.5
NC(=O)c1ccc(N(C(N)=O)c2c(F)cccc2F)nc1-c1ccc(F)cc1F | 10.1 ± 4.9
C/C(=N\N=C(N)N)c1ccc(NC(=O)Nc2ccc(/C(C)=N/N=C(N)N)cc2)cc1 | 3.54 ± 5
CO[C@H]1C[C@@H]2CC[C@@H](C)[C@@](O)(O2)C(=O)C(=O)N2CCCC[C@H]2C(=O)O[C@H]([C@H](C)C[C@@H]2CC[C@@H](OCCO)[C@H](OC)C2)CC(=O)[C@H](C)/C=C(\C)[C@@H](O)[C@@H](OC)C(=O)[C@H](C)C[C@H](C)/C=C/C=C/C=C/1C [Everolimus] | 22 ± 0.045
CC(C)CCN1c2nc(Nc3cc(F)c(O)c(F)c3)ncc2N(C)C(=O)C1C (stereo not given) | 56.5 ± 6.2
CCN(CC)CCCCNc1ncc2cc(-c3cc(OC)cc(OC)c3)c(NC(=O)NC(C)(C)C)nc2n1 | 8.25 ± 12
Cc1ccc([N+](=O)[O-])cc1S(=O)(=O)N(C)/N=C/c1cnc2ccc(Br)cn12 [PIK-75 hydrochloride] | 100
O=C(Nc1cc(Cl)cc2c1[nH]c1cnccc12)c1cccnc1 [PS1145 dihydrochloride] | 48.1 ± 24
CCn1c(-c2nonc2N)nc2cnc(Oc3cccc(NC(=O)c4ccc(OCCN5CCOCC5)cc4)c3)cc21 | 83.5 ± 23
COc1cc2ncnc(Nc3ccc(Oc4ccccc4)cc3)c2cc1OC | 0
CO[C@H]1C[C@@H]2CC[C@@H](C)[C@@](O)(O2)C(=O)C(=O)N2CCCC[C@H]2C(=O)O[C@H]([C@H](C)C[C@@H]2CC[C@@H](OC(=O)C(C)(CO)CO)[C@H](OC)C2)CC(=O)[C@H](C)/C=C(\C)[C@@H](O)[C@@H](OC)C(=O)[C@H](C)C[C@H](C)/C=C/C=C/C=C/1C [Temsirolimus] | 43 ± 2

Structure (SMILES) | THP-1 cell loss [%]
O=C1Nc2ccc(I)cc2/C1=C/c1cc(Br)c(O)c(Br)c1 | 20.5 ± 16
Cc1cccc(-c2[nH]c(C(C)(C)C)nc2-c2ccc3c(c2)OCO3)n1 | 74 ± 1.8
Oc1cc(-c2nc(-c3ccccc3)[nH]c2-c2ccncc2)ccc1Cl | 100
CCN1/C(=C/C(C)=O)Sc2ccc(OC)cc21 | 12.5 ± 2.4
O=c1c(-c2ccc(O)cc2)coc2cc(O)cc(O)c12 [Genistein] | 4.45 ± 2.2
O=c1oc2c(O)c(O)cc3c(=O)oc4c(O)c(O)cc1c4c23 [Ellagic acid] | 5.06 ± 7.2
CCOc1cc2ncc(C#N)c(Nc3ccc(OCc4ccccn4)c(Cl)c3)c2cc1NC(=O)/C=C/CN(C)C [Neratinib] | 55.4 ± 63
O=c1c(O)c(-c2ccc(O)c(O)c2)oc2cc(O)cc(O)c12 [Quercetin] | 12.8 ± 2.6
COc1cc(Nc2ncc3c(n2)-c2ccc(Cl)cc2C(c2c(F)cccc2OC)=NC3)ccc1C(=O)O | 8.63 ± 10
COc1cc2ncnc(Nc3ccc(Cl)cc3F)c2cc1OC | 0.676 ± 0.63
Nc1nccc(Oc2ccc(NC(=O)c3c[nH]cc(-c4ccc(F)cc4)c3=O)cc2F)c1Cl | 48.1 ± 23
CCN(CC)CCNC(=O)c1c(C)[nH]c(/C=C2\C(=O)Nc3ccc(F)cc32)c1C [Sunitinib Malate] | 53.7 ± 18
O=C1NC(=O)[C@@H](c2cn3c4c(cccc24)CCC3)[C@@H]1c1c[nH]c2ccccc12 | 43.4 ± 7.2
CNS(=O)(=O)Nc1nccc(Cc2c(C)c3ccc(Oc4ncccn4)cc3oc2=O)c1F | 100
Nc1ncnc(Nc2ccc(OCc3ccccc3)c(Cl)c2)c1/C=N/OCCN1CCOCC1 | 38.7 ± 4.5
CC(C)[C@H](CO)Nc1nc(Nc2cccc(Cl)c2)c2ncn(C(C)C)c2n1 [Purvalanol A] | 100
COc1cc2c(Oc3ccc4[nH]c(C)cc4c3F)ncnc2cc1OCCCN1CCCC1 [Cediranib] | 91.7 ± 12
CC(=O)c1ccc(N2CCOCC2)cc1O | 16.46 ± 0.081
COc1nccc(-c2c(-c3ccc(F)cc3)ncn2C2CCNCC2)n1 | 4.97 ± 0.45
C[C@@H](Oc1cc(-c2cnn(C3CCNCC3)c2)cnc1N)c1c(Cl)ccc(F)c1Cl | 33.8 ± 9.9
